IL-1B inflam inh – inflammasome signaling inhibition, IL-1 beta readout; THP-1 LPS/ATP IL-1B secretion, AlphaLISA, 16 h; hits give low values; activity change, % at 57.5 µM; 4.7% of 360,000 active; in the data active means activity change below about -50%; inconclusive means mostly about -30% to -49%; further: on the % scale 0 is the no-effect control and ±100 the full control effect
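Secreted IL-1B measured by AlphaLISA bead assay after 16 h compound exposure of THP-1 cells; compounds (final up to 57.5 uM) added 1 h before LPS (250 ng/mL) and ATP (1.25 mM) stimulation; lower signal means less secretion.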
Giardia killer – Giardia lamblia killing | Giardia lamblia trophozoite viability | activity change, % at 7.66 µM, hits read low | AID 540267 | 0.15% of 340,000 active; in the data active means activity change below about -80%; inconclusive means between about -30% and that limit;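 further: parasites exposed to compound for two days anaerobically before the ATP read; on the % scale 0 is the no-effect control and ±100 the full control effect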
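ATP-content bioluminescence gauges trophozoite survival. Cells (100/well) receive compound and incubate anaerobically for 48 hrs at 37 deg C; detection reagent follows for 15-30 min at room temperature.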
MCF10A rereplic – DNA re-replication induction in MCF 10a cells; Potency, µM (titrated, usually from 46.1 µM), without a hit: top-dose activity, positive = re-replication, hits mostly activators; MCF 10A DNA re-replication, Hoechst nuclear intensity, 48 h; 2.9% of 350,000 active; further: potency means the concentration at half of the fitted maximal effect; % of control where 0% means no effect; nearly all actives have a fitted effect of over 50% in size
SW480 rerep – induces DNA re-replication in SW480 colon adenocarcinoma cells | SW480 DNA re-replication, Hoechst DNA content imaging, 48 h | 1.8% of 340,000 active | AID 624297 | Potency, µM (doses to about 46.1 µM), without a hit: at the highest dose re-replication activation, hits mostly activators; further: potency means the concentration at half of the fitted maximal effect; % of control where 0% means no effect; nearly all actives have a fitted effect of over 55% in size
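Cells (250 per well) received 23 nL compound or DMSO by pin tool and were kept 48 hr at 37 C, 5% CO2. Nuclei were then stained with Hoechst for 40 min and scanned for DNA content.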
Vif-A3G inh – blocks the Vif interaction with human APOBEC3G | HeLa A3G-eYFP + Vif (tagged APOBEC3G with the HIV-1 protein that degrades it), YFP fluorescence, overnight | Potency, µM (series often up to 46.1 µM), without a hit: top-dose activity, negative = active, most hits filed as inhibitors | 0.076% of 410,000 active | AID 602310; further: potency means the concentration at half of the fitted maximal effect; on the % scale 0 is the no-effect control and ±100 the full control effect; nearly all actives have a fitted effect of over 60% in size
Target sequence (Q9HC16 whole entry, looked up): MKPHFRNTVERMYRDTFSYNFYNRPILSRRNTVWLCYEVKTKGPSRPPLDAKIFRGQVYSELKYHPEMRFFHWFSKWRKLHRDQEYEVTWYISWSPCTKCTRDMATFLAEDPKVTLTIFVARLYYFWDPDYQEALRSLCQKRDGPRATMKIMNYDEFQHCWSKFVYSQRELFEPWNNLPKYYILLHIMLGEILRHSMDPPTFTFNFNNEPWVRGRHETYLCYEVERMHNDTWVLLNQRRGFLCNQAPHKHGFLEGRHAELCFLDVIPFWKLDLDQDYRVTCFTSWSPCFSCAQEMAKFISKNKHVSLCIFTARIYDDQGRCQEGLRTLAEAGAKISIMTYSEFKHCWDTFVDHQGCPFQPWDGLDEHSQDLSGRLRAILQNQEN
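HeLa cells stably expressing Vif and C-terminally eYFP-tagged A3G, seeded overnight at 37 deg C, then exposed to compound by pintool overnight at 37 deg C. Rise in yellow fluorescence (Ex 488/Em 500-530, Acumen) marks blocked Vif-driven A3G degradation.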
Vif-APOBEC3F blk – Vif-A3F binding inhibition | Potency, µM (series often up to 46.1 µM), for the others: at the highest dose activity, negative = active | 0.2% of 390,000 active | HeLa A3F-eYFP + Vif (tagged APOBEC3F with the HIV-1 protein that degrades it), YFP fluorescence increase; further: potency means the concentration at half of the fitted maximal effect; % of control where 0% means no effect; nearly all actives have a fitted effect of over 65% in size
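HeLa cells stably expressing A3F-eYFP plus Vif, plated and incubated overnight at 37 deg C, then exposed to compounds overnight at 37 deg C. Blocked degradation read as raised yellow fluorescence (Ex 488/Em 500-530).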
Active calls of the source: *. Shown are actives, neighbours in structure and some others; about 6.9% of the full set was active somewhere. Unless noted, the call rests on the fitted dose curve; in most records, active means well fitted curve in the direction sought with a large enough effect; inconclusive means small, poorly fitted or top-dose-only effect, or another doubt; inactive means no such curve, though single readings can be large; an effect the other way counts as inactive or inconclusive.

What do the screens show for `CCCCN1C(=O)/C(=C2/Sc3ccccc3N2C)S/C1=N\c1ncn[nH]1`?
IL-1B inflam inh: 40.5; Giardia killer: -1.5; MCF10A rereplic: 14.6%; SW480 rerep: 14.6µM*; Vif-A3G inh: -9.0%; Vif-APOBEC3F blk: 22.4µM*

How did O=C(c1ccc2ccccc2c1)C1CCCN(C(=O)c2cccnc2)C1 (centres undefined) do in these assays?
IL-1B inflam inh: inactive; Giardia killer: -20.3; MCF10A rereplic: -1.4%; SW480 rerep: -4.7%; Vif-A3G inh: -1.4%; Vif-APOBEC3F blk: -17.7%

What do the screens show for `O=C(Cc1ccccc1)Nc1nc(-c2ccc(F)c(F)c2)cs1`?
IL-1B inflam inh: -14.2; Giardia killer: 0.1; MCF10A rereplic: 24.3%; SW480 rerep: -0.8%; Vif-A3G inh: -0.5%; Vif-APOBEC3F blk: -5.4%

Results for Cc1ccc(-n2nnnc2Sc2nc([N+](=O)[O-])nn2C)cc1C ?
IL-1B inflam inh: -76.8*; Giardia killer: 6.0; MCF10A rereplic: inconclusive; SW480 rerep: inconclusive; Vif-A3G inh: -11.0%; Vif-APOBEC3F blk: -0.9%

What do the screens show for `COc1cccc(/C=N/NC(=O)c2c(C)nc3ccc(Br)cn23)c1O`?
IL-1B inflam inh: 187.5; Giardia killer: 9.6; MCF10A rereplic: -12.3%; SW480 rerep: 0.651µM*; Vif-A3G inh: -13.8%; Vif-APOBEC3F blk: -5.7%

Results for COc1ccc(-c2csc(N(CCCN(C)C)C(=O)c3cc(OC)c(OC)c(OC)c3)n2)cc1 ?
IL-1B inflam inh: -27.4; Giardia killer: 4.3; MCF10A rereplic: 1.3%; SW480 rerep: 7.4%; Vif-A3G inh: 0.9%; Vif-APOBEC3F blk: 1.9%

Results for CN(C)c1ccc(NC(=O)c2ccc3c(c2)nnn3C)cc1 ?
IL-1B inflam inh: -20.9; Giardia killer: 1.2; MCF10A rereplic: inconclusive; SW480 rerep: 16.4µM*; Vif-A3G inh: 0.3%; Vif-APOBEC3F blk: inconclusive

Results for Fc1ccc(C2=NN(c3ccccc3)C(c3ccco3)C2)cc1 (centres undefined) ?
IL-1B inflam inh: -4.8; Giardia killer: 5.3; MCF10A rereplic: inconclusive; SW480 rerep: 6.51µM*; Vif-A3G inh: -4.8%; Vif-APOBEC3F blk: -2.3%

What do the screens show for `Cc1ccc2c(c1)c1c(c(=O)n(-c3ccccc3C)c(=O)n1Cc1ccccc1F)n2C`?
Vif-A3G inh: -6.9%; Vif-APOBEC3F blk: -12.0%

What do the screens show for `CCc1ccccc1NC(=O)N1CCOc2ccccc21`?
Vif-A3G inh: 2.0%; Vif-APOBEC3F blk: 1.7%

What do the screens show for `Clc1ccc(C[n+]2csc3ccccc32)cc1`?
IL-1B inflam inh: -110.1*; Giardia killer: 15.3; MCF10A rereplic: -0.8%; SW480 rerep: -705.7%; Vif-A3G inh: 0.3%; Vif-APOBEC3F blk: -7.3%

How did Cc1cc(C)nc(NS(=O)(=O)c2ccc(NC(=O)c3cccs3)cc2)n1 do in these assays?
IL-1B inflam inh: 11.8; Giardia killer: 14.8; MCF10A rereplic: 11.7%; SW480 rerep: 1.2%; Vif-A3G inh: -0.6%; Vif-APOBEC3F blk: -13.4%

How did CC(C)CCSc1cc(NCCO)c([N+](=O)[O-])c2nonc12 do in these assays?
IL-1B inflam inh: 0.9; Giardia killer: 0.9; MCF10A rereplic: inconclusive; SW480 rerep: inconclusive; Vif-A3G inh: -1.5%; Vif-APOBEC3F blk: -16.8%

What do the screens show for `Cc1cc(=O)[nH]c2c(C)c(N)ccc12`?
IL-1B inflam inh: -0.8; Giardia killer: 1.1; MCF10A rereplic: -3.1%; SW480 rerep: -8.1%; Vif-A3G inh: -0.3%; Vif-APOBEC3F blk: -0.8%

What do the screens show for `COc1ccc(NC(=O)c2sc3nc(C)c(C(=O)Nc4ccc(C)cc4C)c(-c4ccc(C)o4)c3c2N)cc1`?
Vif-A3G inh: -6.8%; Vif-APOBEC3F blk: inconclusive

How did CCOC(=O)c1[nH]c(C)c(C(=O)NCc2ccccc2Cl)c1C do in these assays?
Vif-A3G inh: 1.4%; Vif-APOBEC3F blk: 3.0%

What do the screens show for `CON(C)C(=O)CC(CN(Cc1ccccc1)C(=O)OC(C)(C)C)c1ccc(Cl)cc1` (centres undefined)?
IL-1B inflam inh: -61.5*; Giardia killer: 9.4; MCF10A rereplic: inconclusive; SW480 rerep: inconclusive; Vif-A3G inh: -5.6%; Vif-APOBEC3F blk: -0.1%

How did Cc1ccc(S(=O)(=O)c2nnn3c2nc(N2CCCC(C)C2)c2cc(Cl)ccc23)cc1C (centres undefined) do in these assays?
Vif-A3G inh: 0.6%; Vif-APOBEC3F blk: 2.0%

Compound activity from PubChem.
